Structures are written as SMILES. Results filed as inconclusive are left out. A call without a number means that no potency is given here. Calls of active or inactive are those of the source. Calls come from the whole dose curve.
Potency is the fitted concentration of half-maximal effect.

A short description of the assay: Cytotoxicity counterscreen for inhibitors of SARS-CoV-2 cell entry (AID 1645845). Note: nearly all actives have a fitted effect of over 50% in size. Conditions: cell viability (SARS-CoV-2 entry assay cells); series mostly up to 57.1 µM. The method, boiled down: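 HEK293-ACE2 cells (Expi293F stably expressing human ACE2) seeded overnight, then compound for 1 h plus 48 h at 37C. Viability as ATP content by luminescence; normalized to wells with cells and media-only wells.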
In general terms: The purpose of a counterscreen is to sort out artefacts and off-target activity.
As to `O=c1[nH]c2ccccc2n1C1CCN(Cc2ccc(-c3[nH]c4cc5ncnc5cc4nc3-c3ccccc3)cc2)CC1`, the Potency result is “inactive”.

With `COc1cc2nccc(Oc3ccc(NC(=O)C4(C(=O)Nc5ccc(F)cc5)CC4)cc3)c2cc1OC`, the Potency result was “inactive”.

In the case of `NC(=O)c1ccc(-c2nc(-c3ccc4c(c3)OCO4)c(-c3ccccn3)[nH]2)cc1`, the Potency result is “inactive”.

Take `O=C(Nc1cccnc1)N1CCC(Cc2cccc(Oc3ccc(C(F)(F)F)cn3)c2)CC1`: the Potency was 20 µM (active).

As for `CC(C)C(=O)Nc1ncc(-c2cc(C(F)F)nn2-c2c(Cl)cccc2Cl)s1`, the Potency entry was “inactive”.

As for `O=C(NCCS(=O)(=O)c1ccc(C(F)(F)F)cn1)c1ccc(Cl)cc1`, the Potency result was “inactive”.

In the case of `COc1cccc2c1CCCC2CCCN1CCN(C2CCCCC2)CC1` (stereo not given), the Potency entry is “inactive”.

For `Cc1cccc(-c2[nH]c(C(C)(C)C)nc2-c2ccc3nccnc3c2)n1`, the Potency entry was “inactive”.

Turning to `C/C(=C1\CCOC(=O)S1)N(C=O)Cc1cnc(C)nc1N`, the Potency result is “inactive”.

In the case of `Cn1c(=O)c(F)c(Nc2ccc(I)cc2F)c2c(=O)n(C[C@@H](O)CO)cnc21`, the Potency result was “inactive”.

`O=C(O)[C@H](Cc1c[nH]c2ccccc12)N1C(=O)c2ccccc2C1=O`: the Potency entry was “inactive”.

Take `C[C@@H](N)C1CCC(C(=O)Nc2ccncc2)CC1` (stereo not given in full): the Potency result is “inactive”.

For `CC(C)(C)c1cc(NC(=O)Nc2ccc(-c3cn4c(n3)sc3cc(OCCN5CCOCC5)ccc34)cc2)no1`, the Potency result is “inactive”.

Consider `CCCCc1ccc(NS(=O)(=O)c2ccc(C)c(C(=O)N3CCN(c4cccc(C)c4C)CC3)c2)cc1`, for which the Potency result was “inactive”.

For `NC(=O)c1c(OCc2c(F)cc(Br)cc2F)nsc1NC(=O)NCCCCN1CCCC1`, the Potency entry is “inactive”.

The values are drawn from PubChem BioAssay (NCATS).
